The structures appear in SMILES notation. Inconclusive results are not listed. Where a call stands in place of a potency, no number is given. Unmarked numbers belong to inactive results. The source made the active and inactive calls. Calls follow the shape of the dose curve; as a rule, active = well fitted activation curve with a large enough effect in the repeat runs; inconclusive = weak or mixed curves; inactive = flat fitted curve, though single readings scatter.

Among the data in PubChem BioAssay (Tox21) are Potency and cytotoxicity increase values, retold here.
Potency is read from the fitted curve at half-maximal effect.

The nature of the assay: A CellTox Green Cytotoxicity Assay to monitor cytotoxicity in HEK293 cells - 8 hour (AID 1224884). Also: nearly all actives have a fitted effect of over 35% in size. Conditions: CellTox Green fluorescence; series mostly up to 76.8 µM. An excerpt:
National Center for Advancing Translational Sciences [NCATS]
NIH Chemical Genomics Center [NCGC]
U.S. Environmental Protection Agency [EPA]
National Institutes of Environmental Health Sciences [NIEHS]
National Toxicology Program [NTP]
Cell-based models are critical for drug discovery. Determining the natural cytotoxic effects resulting from test compounds is an essential research activity. A CellTox Green Cytotoxicity Assay to monitor cytotoxicity in real time of continues cell culture during 40 hours of the compound treatment was used to screen Tox21 10K library compounds in Hek293 cells. CellTox Green Cytotoxicity Assay is a nonlytic, homogeneous, biofluorescent method to measure cytotoxicity in cell culture after experimental manipulation. The assay system uses a proprietary asymmetric cyanine dye that is excluded from viable cells but preferentially stains the dead cell's DNA. […] Viable cells produce no appreciable increases in fluorescence. Therefore, the fluorescence signal produced by the binding interaction with dead cell DNA is proportional to cytotoxicity.
The mixture of Hek293 cell suspension and reagents were dispensed at 600cells/6 ul/well in 1536-well tissue culture treated black solid bottom plates using a Multidrop dispenser. After the assay plates were incubated at a 37 C/5% CO2 incubator for 5 hours, 23 nL of compounds dissolved in DMSO, positive and negative controls was transferred to the assay plate by a pintool work station. The plates were incubated at 37 C for 40 hours. The fluorescence intensity were measured at 0h, 8h, 16h, 24h, 32h and 40h time points using ViewLux plate reader during compound treatment.
Regarding `CCCCCCc1ccc(-c2ccc(C#N)cc2)cc1`, the Potency entry is “inactive”. Regarding `CC(C)(O)c1ccc(CNC(=O)c2cccnc2Oc2ccc(F)cc2)cc1`, the Potency entry is “inactive”. On to `CN(C)CCCN1c2ccccc2Sc2ccccc21`, for which the Potency result was “inactive”. On the same count and under the same terms, then `O=P(O)(OCc1ccccc1)OCc1ccccc1`, with “inactive”; and `O=[N+]([O-])c1cccc(S(=O)(=O)O)c1`, with “inactive”; and `O=C1[C@H]2CCCC[C@H]2C(=O)N1CCCCN1CCN(c2nsc3ccccc23)CC1`, with “inactive”. Consider `CCOC(=O)NCCOc1ccc(Oc2ccccc2)cc1`, for which the Potency result was “inactive”. As for `CN1C[C@H]2c3ccccc3Oc3ccc(Cl)cc3[C@@H]2C1`, the Potency entry is “inactive”.

As to `C=C(C)C(=O)OCCO`, the Potency result was “inactive”. The same measure, in the same setting: then `CCC(C)O` (stereo not given), with “inactive”. As for `CC[N+]1(CC)CCC(=C(c2ccccc2)c2ccccc2)C1C` (stereo not given), the Potency result is “inactive”. As to `NS(=O)(=O)c1ccc(N2CCCCS2(=O)=O)cc1`, the Potency result was “inactive”. On the same count and under the same terms, then `CCC(Cl)CCC(Cl)C(Cl)CC(Cl)C(Cl)C(Cl)CCl` (stereo not given), with “inactive”; and `CCCCCCCC/C=C\CCCCCCCC(=O)OCC`, with “inactive”. Regarding `COc1ccc2cccc(CCNC(C)=O)c2c1`, the Potency result was “inactive”. As for `CC(C)(C)OCC1CO1` (stereo not given), the Potency result was “inactive”.

Regarding `C[C@@H]1C[C@H]2O[C@@]3(O[C@@H]2C(C)(C)O)[C@H](O)[C@@]2(C)[C@@H]4CC[C@H]5C(C)(C)[C@@H](O[C@@H]6OC[C@@H](O)[C@H](O)[C@H]6O)CC[C@@]56C[C@@]46CC[C@]2(C)[C@@H]13`, the Potency result was “inactive”. Still for that read-out and setting: then `Nc1cc(C(=O)O)c(O)c(S(=O)(=O)O)c1`, with “inactive”; and `CCCCCCCCCCCCN1CCCCCC1=O`, with “inactive”; and `CC(C)(COC(=O)c1ccccc1)COC(=O)c1ccccc1`, with “inactive”.

`CNC(=O)CN(CCN(CCN(CC(=O)[O-])CC(=O)NC)CC(=O)[O-])CC(=O)[O-].O.[Gd+3]`: the Potency entry is “inactive”. On the same count and under the same terms, then `O=[N+]([O-])c1ccc(NCCO)c(OCCO)c1`, with “inactive”. Turning to `C/C(=C(\CCOP(=O)(O)O)SC(=O)c1ccccc1)N(C=O)Cc1cnc(C)nc1N`, the cytotoxicity increase is -3.85% [at 6.97 µM]. Consider `Cn1c(=O)cc(Oc2ccc(F)cc2F)c2cnc(NCC(C)(C)O)nc21`, for which the Potency result was “inactive”. On the same count and under the same terms, then `COc1cc(Cl)ccc1Oc1ccc(Cl)cc1Cl`, with “inactive”; and `Cc1oc(-c2ccccc2)nc1CCOc1cccc2c1ccn2CCC(=O)O`, with “inactive”. The same measure, in the same setting: then `CC(C)OC(=O)C(C)N(C(=O)c1ccccc1)c1ccc(F)c(Cl)c1` (stereo not given), with “inactive”; and `CC1=CCCC(C)(C)C12CCC(C)O2` (stereo not given), with “inactive”. The same measure, in the same setting: then `CC1(c2ccccc2)OC(C(=O)O)=CC1=O` (stereo not given), with “inactive”; and `C#C[C@]1(O)CC[C@H]2[C@@H]3CCc4cc(OC5CCCC5)ccc4[C@H]3CC[C@@]21C`, with “inactive”. For the compound `Nc1ccccc1S(=O)(=O)c1ccccc1`, the Potency result was “inactive”. On the same count and under the same terms, then `CCCCCCOC(=O)NC(=N)c1ccc(NCc2nc3cc(C(=O)N(CCC(=O)OCC)c4ccccn4)ccc3n2C)cc1`, with “inactive”; and `CN(C)C(=O)NC1(c2ccccc2)CCN(CC[C@@]2(c3ccc(F)c(F)c3)CN(C(=O)c3ccccc3)CCO2)CC1`, with “inactive”. Still for that read-out and setting: then `O=C(O)c1nc(Cl)c(Cl)c(Cl)c1Cl`, with “inactive”; and `CCCCCCCCCCCCCCOS(=O)(=O)O`, with 21.9 µM (active); and `CCN(CC)c1ccc(C(=C2C=CC(=[N+](CC)CC)C=C2)c2cc(S(=O)(=O)O)ccc2S(=O)(=O)[O-])cc1`, with “inactive”. Same read-out and setting: then `CCCCCCCCO[C@@H]1O[C@H](CO)[C@@H](O)[C@H](O)[C@H]1O`, with “inactive”; and `CCCn1cnc2c1c(=O)n(CCCCC(C)=O)c(=O)n2C`, with “inactive”.

Take `CC(C)CC(=O)C1C(=O)c2ccccc2C1=O`: the Potency result is “inactive”.

As to `CC(C)Nc1ccc(NC(C)C)c2c1C(=O)c1ccccc1C2=O`, the Potency entry is “inactive”.
